D1 ag: Allosteric Agonists of the Human D1 Dopamine Receptor: qHTS. HEK293 T-REx D1 cells, calcium flux, agonist mode. activation, % at 2 µM. hit rate 1% among 360,000. AID 504660, 2011. D(1A) dopamine receptor (Homo sapiens), P21728; in the data active means activation above about 30%; further: 0% is about no effect
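Inducible HEK293 T-REx D1 cells, force-coupled to calcium signalling, were plated at 4000 cells/well with tetracycline and held overnight at 30 C. After no-wash calcium dye loading, compound-evoked calcium rise over 180 s flagged agonists.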
TRHR enhancer-1: qHTS for Small Molecule Agonists and Allosteric Enhancers of Human TRH Receptor: Primary Screen for Enhancers. enhancement, % at 2 µM. Thyrotropin-releasing hormone receptor (Homo sapiens), P34981. hit rate 0.66% among 360,000. TRHR cells, fluo-8 calcium fluorescence, EC20 TRH enhancement. AID 493056, 2011; in the data active means enhancement above about 30%; further: 0% is about no effect
Target sequence (P34981 whole entry, looked up): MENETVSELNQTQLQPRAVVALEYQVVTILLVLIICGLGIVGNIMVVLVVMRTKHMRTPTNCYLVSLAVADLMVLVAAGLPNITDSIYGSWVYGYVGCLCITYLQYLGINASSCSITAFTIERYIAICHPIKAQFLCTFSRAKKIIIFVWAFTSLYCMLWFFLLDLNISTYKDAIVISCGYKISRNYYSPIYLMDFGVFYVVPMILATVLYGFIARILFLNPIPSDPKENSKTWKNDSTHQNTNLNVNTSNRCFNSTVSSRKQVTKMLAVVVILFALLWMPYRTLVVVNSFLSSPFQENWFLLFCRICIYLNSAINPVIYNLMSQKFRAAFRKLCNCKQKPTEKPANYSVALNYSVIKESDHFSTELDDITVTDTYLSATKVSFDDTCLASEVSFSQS
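TRHR-expressing cells loaded with fluo-8 calcium dye were read kinetically (ex 480/em 530) during compound addition, then stimulated with an EC20 of TRH (10 nM final). Enhancement of the Gq-mediated intracellular calcium response was scored.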
TRHR agonist-1: qHTS for Small Molecule Agonists and Allosteric Enhancers of Human TRH Receptor: Primary Screen for Agonists; TRHR cells, calcium flux fluo-8, FDSS agonist mode; activation, % at 2 µM; Thyrotropin-releasing hormone receptor (Homo sapiens), P34981; hit rate 0.18% among 360,000; in the data active means activation above about 30%; further: 0% is about no effect
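TRHR-expressing cells loaded with fluo-8 calcium dye; 23 nL library compound pin-transferred, kinetic FDSS fluorescence (Ex 480/Em 530) recorded about 180 s for agonist-induced calcium release, before a 10 nM TRH EC20 addition for potentiator mode.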
D1 PAM: Potentiators of Human D1 Dopamine Receptor: qHTS; potentiation, % at 10 µM; HEK293 TREx D1 cells, calcium flux, dopamine EC20 potentiation; D(1A) dopamine receptor (Homo sapiens), P21728; hit rate 0.036% among 360,000; in the data active means potentiation above about 30%; further: 0% is about no effect
D1 antagonist: Antagonist of Human D 1 Dopamine Receptor: qHTS; hit rate 3.2% among 360,000; HEK293 TREx D1 cells, calcium flux, dopamine EC80; hits give low values; AID 504652, 2011; activity change, negative = inhibition, % at 10 µM; D(1A) dopamine receptor (Homo sapiens), P21728; in the data active means activity change below about -30%; further: on the % scale 0 is the no-effect control and ±100 the full control effect
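Compound effects on dopamine-evoked calcium signalling were measured in tetracycline-induced HEK293 Trex D1 cells. Dopamine at EC80 followed a 180 s compound pre-read, and fluorescence was tracked kinetically for 180 s more.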
TRHR enhancer-2: qHTS for Small Molecule Agonists and Allosteric Enhancers of Human TRH Receptor: Confirmation Screen for Enhancers; shares compounds with TRHR enhancer-1; TRH receptor cell assay, enhancer confirmation qHTS; activity change, negative = inhibition, % at 46.1 µM; 970 tested, under 10 active;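 further: compound effect scored on response to added TRH at EC20 of 10 nM; 0% is about no effect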
TRHR agonist-2: qHTS for Small Molecule Agonists and Allosteric Enhancers of Human TRH Receptor: Confirmation Screen for Agonists | shares compounds with TRHR enhancer-1 | TRHR-expressing cells, agonist activation read-out | Potency, µM (top dose mostly 46.1 µM), for the others: top-dose activation, actives largely listed as activators | hit rate 8% among 970; further: potency means the concentration at half of the fitted maximal effect; 0% is about no effect; nearly all actives have a fitted effect of over 75% in size
* = called active by the depositor; ? = inconclusive; nt = no result shown. Hits are enriched below; roughly 4.7% of the tested compounds scored in any of these assays. Unless noted, the call rests on the fitted dose curve; in most records, active means well fitted curve in the direction sought with a large enough effect; inconclusive means small, poorly fitted or top-dose-only effect, or another doubt; inactive means no such curve, though single readings can be large; an effect the other way counts as inactive or inconclusive.

SMILES	D1 ag	TRHR enhancer-1	TRHR agonist-1	D1 PAM	D1 antagonist	TRHR enhancer-2	TRHR agonist-2
CCCCNC(=O)c1cn(-c2ccc(OCC)cc2)c(=O)c2cc(OC)c(OC)cc12	1.6	47.0*	0.9	-5.5	12.2	4.5	0.8%
O=C(C1CC(=O)N(c2ccc3c(c2)OCCO3)C1)N1CCN(Cc2ccccc2F)CC1 (stereo not given)	-0.1	48.2*	0.3	-4.7	16.7	3.4	-0.6%
CCCCOc1ccc(C(=O)N/C(=C/C=C/c2ccccc2)C(=O)O)cc1	2.3	-1.1	28.6	8.1	-4.3	-6.0	0.5%
O=C(c1ccc(NS(=O)(=O)c2ccc(Cl)c(Cl)c2)cc1)N1CCOCC1	0.7	3.8	-0.2	1.9	4.8	nt	nt
O=C(c1ccc2c(c1)OCO2)c1cn(Cc2ccc(Cl)cc2)c2ccc(F)cc2c1=O	5.1	-16.5	0.6	-1.4	7.1	nt	nt
CCc1nnc(NC(=O)C2CCN(c3ncnc4sc(C)c(C)c34)CC2)s1	-0.7	42.0*	-0.5	5.1	-14.4	2.8	5.2%
O=C(CN1CCC(C(=O)c2ccc3c(c2)OCCO3)CC1)Nc1ccccc1F	-1.3	47.7*	0.0	-5.2	-17.1	-8.6	1.0%
CC(C)CC1=NN2C(=N)/C(=C\c3coc4ccccc4c3=O)C(=O)N=C2S1	61.2*	13.6	25.5	-4.5	0.9	-0.4	2.59µM*
COC(=O)C1=C(C)N(Cc2ccccc2)C(=NCC2CC2)N[C@H]1c1ccccc1	1.0	17.7	-0.6	1.9	-7.1	nt	nt
CC(OC(=O)Cc1n[nH]c(=O)c2ccccc12)C(=O)Nc1ccc(F)cc1Cl (stereo not given)	1.4	4.3	-0.5	-2.3	2.3	nt	nt
Cc1c(Cl)cccc1NC(=O)C(C)n1c(=O)cc(C)c2c(C)nn(-c3ccccc3)c21 (stereo not given)	1.4	-7.7	0.2	-4.5	10.8	nt	nt
CCn1c2cc(C)sc2c2cnn(Cc3ccccc3F)c(=O)c21	7.5	3.0	1.5	-2.1	3.2	nt	nt
CCNc1c(NC(=O)c2cc(OCC)c(OCC)c(OCC)c2)c(=O)oc2ccccc12	1.4	2.2	-1.1	-2.9	-1.3	nt	nt
O=C(CCN1C(=O)C2CCCCC2C1=O)N1CCN(S(=O)(=O)c2ccccc2)CC1 (stereo not given)	1.3	41.2*	-0.1	-4.3	-14.3	3.5	-0.5%
O=C(CN1CCCN(S(=O)(=O)c2ccc(Br)cc2)CC1)Nc1cccc(C(F)(F)F)c1	2.0	-3.3	0.7	-3.4	11.8	nt	nt
COc1ccc2c(C)c(CCC(=O)NCCc3ccc(Cl)cc3)c(=O)oc2c1	7.4	5.4	0.2	0.2	-6.4	nt	nt
CC(C)CNC(=O)C(=O)NCC1OCCCN1S(=O)(=O)c1cccs1 (stereo not given)	0.6	2.4	0.5	-0.4	1.7	nt	nt
CCOc1ccc(NC(=O)Nc2nc3ccc(S(C)(=O)=O)cc3s2)cc1	0.0	58.2*	0.8	1.5	-2.1	-1.4	-0.7%
CC(C)(C)OC(=O)NCC(=O)NNC(=O)c1nc2ccccc2[nH]1	0.4	1.6	0.8	-3.7	1.7	nt	nt
COc1cccc(CNCc2c(C(=O)O)c(C)n(Cc3ccc(F)cc3Cl)c2C)c1OC	1.7	0.4	0.0	0.4	-1.7	nt	nt
Clc1ccccc1-c1nnc2sc(-c3ccc(Br)o3)nn12	2.5	-4.9	27.5	2.2	9.8	-14.1	1.0%

Assay outcomes deposited in PubChem by National Center for Advancing Translational Sciences (NCATS).
